Assay results: PubChem BioAssay AID1159580 (chemical genetic matrix, 2015)
“And” between values parts separate entries of the source, which are not always exact repeats. Equal values may be shown once. Out of some 5,500 compounds screened, about 2,000 (36%) were called active. Not shown: some 18% with an inconclusive outcome. Rule as the data show it: active = normalized growth mostly below about 0.91 (no sharp cut-off); inconclusive = no clear call, values can overlap the other calls; inactive = mostly above about 0.92. The list shows a part of the results.

Assay: chemical genetic growth profiling, strain panel (AID 1159580);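 also: tested at 20 µM; growth read once vehicle control cultures reached saturation at 30 °C; 1 = growth at the plate median or of vehicle wells; lower values mean less growth of the strain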
Details: S. cerevisiae deletion strains, growth OD

Measured: normalized growth

COc1ccc(C(=O)N2CCCC2=O)cc1
inactive: locus YAL013W, strain DEP1, stronger effect = lower value 0.971 | locus YAL021C, strain ccr4, stronger effect = lower value 0.981 | locus YAL026C, strain drs2, stronger effect = lower value 0.976 | locus YAL030W, strain snc1, stronger effect = lower value 0.956 | locus YAL040C, strain CLN3, stronger effect = lower value 1.01 | locus YBL061C, strain skt5, stronger effect = lower value 0.962 | locus YBR009C, strain hhf1, stronger effect = lower value 0.969 | locus YBR021W, strain FUR4, stronger effect = lower value 1.05 | locus YBR023C, strain chs3, stronger effect = lower value 0.967 | locus YBR171W, strain sec66, stronger effect = lower value 0.96 | locus YBR229C, strain ROT2, stronger effect = lower value 0.953 | locus YBR231C, strain swc5, stronger effect = lower value 0.967 | locus YBR279W, strain paf1, stronger effect = lower value 0.987 | locus YCL011C, strain gbp2, stronger effect = lower value 0.946 | locus YCL016C, strain dcc1, stronger effect = lower value 0.976 | locus YCL029C, strain bik1, stronger effect = lower value 0.983 | locus YCL061C, strain MRC1, stronger effect = lower value 0.974 | locus YCL069W, strain vba3, stronger effect = lower value 0.985 | locus YCR088W, strain abp1, stronger effect = lower value 0.981 | locus YDL005C, strain med2, stronger effect = lower value 0.974 | locus YDL035C, strain GPR1, stronger effect = lower value 0.984 | locus YDL040C, strain nat1, stronger effect = lower value 0.984 | locus YDL074C, strain BRE1, stronger effect = lower value 0.961 | locus YDL101C, strain DUN1, stronger effect = lower value 0.952 | locus YDL134C, strain PPH21, stronger effect = lower value 0.993 | locus YDL185W, strain tfp1, stronger effect = lower value 0.964 | locus YDL192W, strain arf1, stronger effect = lower value 0.983 | locus YDR001C, strain nth1, stronger effect = lower value 0.97 | locus YDR069C, strain doa4, stronger effect = lower value 0.968 | locus YDR101C, strain arx1, stronger effect = lower value 0.989 | locus YDR137W, strain rgp1, stronger effect = lower value 0.967 | locus YDR150W, strain NUM1, stronger effect = lower value 0.968 | locus YDR159W, strain sac3, stronger effect = lower value 0.968 | locus YDR162C, strain NBP2, stronger effect = lower value 0.968 | locus YDR195W, strain ref2 1 | locus YDR297W, strain sur2, stronger effect = lower value 0.967 | locus YDR318W, strain mcm21, stronger effect = lower value 0.996 | locus YDR334W, strain swr1, stronger effect = lower value 0.939 | locus YDR335W, strain msn5, stronger effect = lower value 0.975 | locus YDR388W, stronger effect = lower value 0.999 | locus YDR392W, strain spt3, stronger effect = lower value 0.929 | locus YDR502C, strain sam2, stronger effect = lower value 0.995 | locus YEL003W, strain gim4, stronger effect = lower value 0.981 | locus YEL037C, strain rad23, stronger effect = lower value 0.979 | locus YEL061C, strain CIN8 (second series), stronger effect = lower value 0.971 | locus YEL061C, strain CIN8, stronger effect = lower value 0.983 | locus YER002W, strain NOP16, stronger effect = lower value 1 | locus YER015W, strain faa2, stronger effect = lower value 0.979 | locus YER016W, strain bim1, stronger effect = lower value 0.984 | locus YER110C, stronger effect = lower value 0.985 | locus YER111C, strain swi4, stronger effect = lower value 0.978 | locus YER155C, strain BEM2 (second series), stronger effect = lower value 0.974 | locus YER155C, strain BEM2, stronger effect = lower value 0.995 | locus YER167W, strain BCK2, stronger effect = lower value 0.983 | locus YFR010W, strain ubp6, stronger effect = lower value 0.962 | locus YGL078C, strain dbp3, stronger effect = lower value 0.985 | locus YGL086W, strain mad1, stronger effect = lower value 0.987 | locus YGL167C, strain pmr1, stronger effect = lower value 0.96 | locus YGL173C, strain kem1, stronger effect = lower value 0.961 | locus YGL227W, strain vid30, stronger effect = lower value 0.971 | locus YGL240W, strain doc1, stronger effect = lower value 0.992 | locus YGL248W, strain PDE1, stronger effect = lower value 0.977 | locus YGL253W, strain hxk2, stronger effect = lower value 0.976 | locus YGR078C, strain PAC10, stronger effect = lower value 0.973 and 1 | locus YGR135W, strain pre9, stronger effect = lower value 0.981 | locus YGR229C, strain SMI1, stronger effect = lower value 0.994 and 1.02 | locus YGR252W, strain gcn5, stronger effect = lower value 1.05 | locus YHR013C, strain ard1, stronger effect = lower value 0.962 | locus YHR027C, strain rpn1, stronger effect = lower value 0.956 | locus YHR030C, strain SLT2, stronger effect = lower value 0.992 | locus YHR079C, strain IRE1 (second series), stronger effect = lower value 0.991 | locus YHR094C, strain hxt1, stronger effect = lower value 0.991 | locus YHR129C, strain ARP1, stronger effect = lower value 0.992 | locus YHR142W, strain chs7, stronger effect = lower value 0.91 | locus YHR200W, strain rpn10, stronger effect = lower value 0.989 | locus YIL066C, strain RNR3, stronger effect = lower value 0.986 | locus YIL073C, strain SPO22, stronger effect = lower value 1.01 | locus YIL125W, strain kgd1, stronger effect = lower value 0.992 | locus YIR030C, strain dcg1, stronger effect = lower value 0.981 | locus YJL092W, strain hpr5, stronger effect = lower value 0.975 | locus YJL095W, strain BCK1 (second series), stronger effect = lower value 0.973 | locus YJL095W, strain BCK1, stronger effect = lower value 1 | locus YJL115W, strain asf1, stronger effect = lower value 0.957 | locus YJL129C, strain trk1, stronger effect = lower value 1.01 | locus YJL134W, strain LCB3, stronger effect = lower value 0.977 | locus YJL154C, strain vps35, stronger effect = lower value 0.975 | locus YJL164C, strain tpk1, stronger effect = lower value 0.985 | locus YJL166W, strain qcr8, stronger effect = lower value 0.945 | locus YJL168C, strain set2, stronger effect = lower value 0.992 | locus YJL187C, strain SWE1 (second series), stronger effect = lower value 0.98 | locus YJL187C, strain SWE1, stronger effect = lower value 0.975 | locus YJR043C, strain POL32, stronger effect = lower value 1
